# Where two headings read alike, the source gives them in different places.
# Columns and labels:
# NIM1 = test system: T1, NIM1; conditions: concentration: 1 μM, replicates: in singlicate; n = 1
# T1 construct: gene MGC42105
# NLK = conditions: concentration: 1 μM, replicates: in singlicate; n = 1
# OSR1 = test system: T2, OSR1; conditions: concentration: 1 μM, replicates: in singlicate; n = 1
# T2 construct: gene OXSR1
# PAK1 = conditions: concentration: 1 μM, replicates: in singlicate; n = 1
# PAK2 = conditions: concentration: 1 μM, replicates: in singlicate; n = 1
# PAK3 = conditions: concentration: 1 μM, replicates: in singlicate; n = 1
# PAK4 = conditions: n = 1
# PAK6 = conditions: concentration: 1 μM, replicates: in singlicate; n = 1
# PAK7 = conditions: concentration: 1 μM, replicates: in singlicate; n = 1
# PCTK1 = test system: T3, PCTK1; conditions: concentration: 1 μM, replicates: in singlicate; n = 1
# T3 construct: gene CDK16
# [1] = concentration: 1 μM, replicates: in singlicate
# 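Note: KINOMEscan kinase panel screen.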
Structure (SMILES),%Inh (NIM1) [%],%Inh (NLK) [%],%Inh (OSR1) [%],%Inh (PAK1) [%],%Inh (PAK2) [%],%Inh (PAK3) [%],%Inh (PAK4; [1]) [%],%Inh (PAK6) [%],%Inh (PAK7) [%],%Inh (PCTK1) [%],%Inh (PAK4; 1 µM) [%]
c1ccc(Oc2ccc(Nc3ccnc4cc(-c5ccc(CN6CCCCC6)o5)ccc34)cc2)nc1 [GW567143],69,13,4,16,16,33,0,0,8,0,–
CCNC(=O)/C=C/c1n[nH]c2cc(Sc3ccccc3C(=O)NC)ccc12,2,57,0,0,0,0,0,4,20,7,–
Fc1cc(Cl)ccc1Nc1ccnc2cc(-c3ccc(CN4CCSCC4)o3)ccc12 [GW560106],23,30,0,8,4,45,0,0,0,0,–
COc1ccc(NC(=O)c2ccoc2)cc1-c1ccc(C(=O)NCC2CC2)cc1 [GW810437],41,11,17,0,44,24,0,0,10,4,–
COc1cc(Nc2nccc(N3CCC(NS(=O)(=O)c4ccc(NC(C)=O)cc4)CC3)n2)cc(OC)c1OC [GSK1379825],16,27,19,0,19,13,0,5,1,14,–
CN(C)CCOc1ccc(-c2cc(-c3ccc(Cl)c(O)c3)c(-c3ccncc3)[nH]2)cc1.Cl.Cl [SB-684387],40,66,7,8,6,0,0,0,20,1,–
COC(=O)Nc1nc2ccc(Oc3ccc(CC(=O)Nc4cc(C(F)(F)F)ccc4F)cc3)cc2[nH]1 [GW680903],26,22,3,19,22,15,0,0,97.7,0,–
CC(C)c1nc(-c2ccc(F)c(NS(=O)(=O)c3c(F)cccc3F)c2)c(-c2ccnc(Nc3ccc(N4CCOCC4)nc3)n2)s1 [GSK1804250],0,96.3,7,5,11,36,0,0,10,94.6,–
N#Cc1cnc2cc(-c3cnc(CNCCN4CCOCC4)s3)ccc2c1Nc1ccc(Oc2ccccc2)cc1 [GW664114],12,0,0,10,0,21,0,10,2,28,–
Cc1ccccc1CC(=O)N1CCc2cc(-c3cn(C)c4ncnc(N)c34)ccc21 [GSK2603346],3,0,12,0,0,48,0,0,0,0,–
Nc1ncc(-c2ccc3nccc(-c4ccncc4)c3c2)cc1S(=O)(=O)N1CCCCC1 [GSK1693850],0,13,5,18,8,14,0,0,18,0,–
CSc1ccc(NC2=C(c3ccc(Cl)cc3)C(=O)NC2=O)cc1 [SB-317658],0,0,6,2,28,36,2,29,0,0,–
Cc1ccc(O)cc1Nc1ccnc2cc(-c3ccc(CN4CCCCC4)o3)ccc12 [GW557777],0,19,0,24,23,0,13,21,7,0,–
COc1cccc(CC(=O)N2CCc3cc(-c4cn(C)c5ncnc(N)c45)ccc32)c1 [GSK2608899],0,5,6,13,4,50,2,0,18,3,–
Cc1ccc(NC(=O)c2ccnc(N3CCCCC3)c2)cc1-c1ccc(C(=O)NCC2CC2)cc1 [GW775610],8,15,0,0,0,15,17,0,0,73,–
O=C(Nc1n[nH]c2nc(-c3ccccc3O)ccc12)C1CC1 [SB-711880],0,10,0,0,0,0,33,8,26,11,–
Cn1cc(-c2ccc3c(c2)CCN3C(=O)Cc2cc(F)cc(F)c2F)c2c(N)ncnc21 [GSK2634140],8,0,14,16,12,35,0,0,0,6,–

Structure (SMILES),%Inh (NIM1) [%],%Inh (NLK) [%],%Inh (OSR1) [%],%Inh (PAK1) [%],%Inh (PAK2) [%],%Inh (PAK3) [%],%Inh (PAK4; [1]) [%],%Inh (PAK6) [%],%Inh (PAK7) [%],%Inh (PCTK1) [%],%Inh (PAK4; 1 µM) [%]
O=C(Nc1n[nH]c2cc(-c3cccs3)ccc12)C1CC1 [SB-731284],12,0,16,0,0,43,0,0,7,48,–
Cc1cccc(Nc2nc(N[C@H]3CCCC[C@H]3N)ncc2C(N)=O)c1.Cl [GSK986310],18,27,33,40,70,55,–,89,99.5,10,95.4
COc1cc(Nc2ccnc3cc(-c4ccncc4)ccc23)cc(OC)c1OC.Cl [GW494610],23,92.8,100,0,0,0,0,0,0,0,–
COc1cccc(NC(=O)NCCNc2ccnc(Nc3ccc(F)cc3)n2)c1 [GSK1379879],17,8,17,16,8,0,0,0,0,0,–
N#CC1(c2cccc(C(=O)Nc3cccc(Oc4ccc5nc(NC(=O)C6CC6)sc5n4)c3)c2)CC1,0,0,0,3,27,0,0,15,0,0,–
Cc1ccc(-c2ccc3occ(-c4ccc(S(C)=O)cc4)c3c2)nn1 (stereo not drawn),0,1,0,6,4,0,1,0,0,0,–
Cl.Cl.NCC(NC(=O)c1cc(-c2cccnc2)c(-c2ccnc3[nH]ccc23)s1)c1ccccc1 (stereo not drawn) [GSK1323434],36,19,17,4,6,39,0,28,65,0,–
COc1cccc(-c2nc(-c3ccccc3)[nH]c2-c2ccncc2)c1 [SB-610250],40,89,0,23,32,16,0,0,0,5,–
Cc1cc(-c2c(-c3ccc(F)cc3)ncn2CCCN2CCOCC2)nc(N)n1 [SB-222517],0,17,0,0,66,0,1,1,0,0,–
O=C(O)C(F)(F)F.O=c1[nH]ccc2nc(N[C@@H]3CCNC3)nc(Nc3cc(Cl)cc(Cl)c3)c12 [GSK2188764],67,19,54,92.2,78,96.9,96.4,96,99.9,7,–
Nc1cccc(-c2ccc3c(N)n[nH]c3c2)c1 [GSK2193613],0,17,13,2,2,0,0,6,15,0,–
Cc1ccc(NC(=O)c2ccc(Cl)c(Cl)c2)cc1-c1ccc(C(=O)Nc2ccncc2)cc1 [GSK1398460],0,43,6,19,19,20,0,0,1,0,–
CCOc1nccc(-c2c(-c3ccc(F)cc3)ncn2C2CCNCC2)n1 [SB-249175],44,45,47,6,29,0,32,3,6,26,–
Nc1ncnc2scc(-c3ccc(NC(=O)Cc4cc(F)ccc4F)cc3)c12.O=C(O)C(F)(F)F [SB-731254-M],0,4,11,7,32,46,0,0,1,2,–
COc1cccc(C2=C(Nc3cccc(O)c3)C(=O)NC2=O)c1 [SB-390771],16,15,8,7,5,32,0,100,26,15,–
Cc1ccc(C)c(NC(=O)Nc2ccc(C)c(-c3ccc(C(=O)Nc4ccncc4)cc3)c2)c1 [GSK1398473],1,50,2,21,15,15,0,0,0,13,–

# Reference: article PMC5540273 (PLoS ONE, 2017)
